# Experimental data taken from PubChem BioAssay AID1117279 (The Scripps Research Institute Molecular Screening Center, 2014).
# Hit rate of the full screen: of about 1,100 compounds, about 40 (4%) were called active.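 Rule for the calls: active = average inhibition above the solvent-only control wells' mean plus 3 SD (cut at about 15% in these data); inactive = the rest.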 The list is a sample of the results.
# Test: TTR promoter reporter inhibitors in hepatoma cells, counter-screen for TTR transcription activator project, cell-based, luminescence, HuH7 hepatoma (AID 1117279);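 note: 0% = cells with DMSO only and 100% = cells with inhibitor control FD; inhibitors lower well luminescence so higher value means more inhibition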
# Details: HuH7 TTR promoter-Gaussia luciferase reporter, at 16.7 µM, hits give high values
row,Structure (SMILES),inhibition
1,Cc1nc(-c2ccc(Cl)cc2)sc1C(=O)NN,-6.37% (inactive)
2,O=C(NC(=O)c1ccccc1N1CCCCC1)Nc1ccc(Br)cc1,-2.62% (inactive)
3,Cn1cc(CN2CCCC(CO)C2)c(-c2ccc(Oc3ccccc3)cc2)n1 (stereo unspecified),-9.5% (inactive)
4,COc1ccc(C2c3ccc(O)cc3Oc3ncn(CCCO)c(=N)c32)cc1OC (stereo unspecified),-4.61% (inactive)
5,O=S(=O)(NCc1ccccc1Br)c1ccccc1Br,6.86% (inactive)
6,COc1ccccc1N1CCN(Cc2cc(OC)c3c(c2)OCO3)CC1,-8.45% (inactive)
7,Cc1cc(C)c2nc3nc(C)cc(C)c3c(N)c2c1,-40.1% (inactive)
8,Cc1ccc(CN2CCCOCCS2(=O)=O)cc1,-6.05% (inactive)
9,CC(C)NC(=O)c1ccc(Sc2ccccc2)c([N+](=O)[O-])c1,-1.16% (inactive)
10,O=C(CCC(=O)c1cccs1)NCc1ccccc1,-6.29% (inactive)
11,COc1ccc(-c2oc3ncn(Cc4ccco4)c(=N)c3c2-c2ccc(OC)cc2)cc1,1.5% (inactive)
12,N=c1ccn(CC(=O)NC(N)=O)c2ccccc12,-11.8% (inactive)
13,CCOC(=O)c1c(-c2ccccc2)oc2ccc(OCC(N)=O)cc12,-17.5% (inactive)
14,CCCCCc1ccc(-c2cn(Cc3ccc4ccccc4c3)nn2)cc1,-10.2% (inactive)
15,CCCCc1cc(=O)oc2cc(C)cc(OCc3nn[nH]n3)c12,-25.9% (inactive)
16,CCOc1ccccc1NC(=O)COc1ccc(S(=O)(=O)N2CCCC2)cc1,-35.5% (inactive)
17,Cc1cc(C)c(C#N)c(N2CCC(C(N)=O)CC2)n1,-15.2% (inactive)
18,Cc1c(NS(=O)(=O)c2ccc(NC3CCCC3)c([N+](=O)[O-])c2)c(=O)n(-c2ccccc2)n1C,17.4% (active)
19,CCCCN(C)CCNC(=O)C1CCCN(S(=O)(=O)c2cccc3nsnc23)C1 (stereo unspecified),-18% (inactive)
20,O=C(NCCCNC(=O)c1ccccc1Cl)c1cnccn1,-8.25% (inactive)
21,O=C(Nc1cccc(O)c1)c1ccc(C(=O)c2ccccc2)o1,-11.2% (inactive)
22,CC(C)(C)C1CCC(OC(=O)CCC(=O)Nc2ccccc2)CC1 (stereo unspecified),-7.82% (inactive)
23,O=C(O)C1OC(C(=O)O)C2C1C(F)(F)C2(F)F (stereo unspecified),-13.2% (inactive)
24,COc1cc(C(C)=O)ccc1OC(C)C(=O)Nc1ccc(S(=O)(=O)N2CCCC2)cc1 (stereo unspecified),-21.8% (inactive)
25,CCOC(=O)c1cc(-c2ccc(Cl)s2)nc2c1c(C)nn2C,-14.6% (inactive)
26,Cc1cccc(N2C(=O)CC(SC(N)=Nc3ccccc3)C2=O)c1 (stereo unspecified),-9.09% (inactive)

row,Structure (SMILES),inhibition
1,CCOc1ccc(N=C2NC(=O)S/C2=C\c2ccc(O)cc2)cc1,24.4% (active)
2,COc1ccc(S(=O)(=O)NCC(=O)NCc2cc(=O)n(C)c(=O)n2C)cc1F,-4.59% (inactive)
3,COc1cc(N2C(=O)CC3(CCCC3)CC2=O)cc(OC)c1OC,-8.06% (inactive)
4,Brc1ccc(/C=N/N2CCN(C3c4ccccc4-c4ccccc43)CC2)s1,-10.1% (inactive)
5,O=C(Nc1ccccc1C(=O)N1CCCCCC1)c1ccccc1Cl,-17.5% (inactive)
6,O=S(=O)(NCCCN1CCOCC1)c1ccc(F)c(Cl)c1,-2.54% (inactive)
7,O=C(CS(=O)(=O)c1ccccc1)Nc1ccc(S(=O)(=O)Nc2ccccn2)cc1,-15.3% (inactive)
8,C(=N\n1cnnc1)/c1cccnc1,-6.37% (inactive)
9,C[C@H](NC(=O)C1CCN(S(=O)(=O)c2ccccc2)CC1)C(=O)NCc1ccccc1,-13.1% (inactive)
10,Cc1cccc(C)c1NC(=O)CN1C(=O)C(C)Oc2ccccc21 (stereo unspecified),1.63% (inactive)
11,N#Cc1cccc(CN2CCC(=O)N(CCO)CC2)c1,-7.6% (inactive)
12,COc1cccc(-c2cnc(C(O)c3ccccc3OC)[nH]2)c1 (stereo unspecified),-13.2% (inactive)
13,Cc1c(C#N)c(NC(=O)c2ccccc2)n(Cc2ccccc2)c1C,-8.18% (inactive)
14,CSCCC(NC(N)=O)C(=O)N(C)CC(=O)Nc1ccc(C)cc1 (stereo unspecified),-0.9% (inactive)
15,CCCCOCCCNC(=O)C[C@H]1C[C@@]2(C(=O)OC)C(=C[C@H](C(C)(C)C)O[C@@H]2C)N(CCc2ccc(OC)c(OC)c2)C1=O,-3.28% (inactive)
16,O=C(NNC1=NCCC1)c1cccc(S(=O)(=O)N2CCCCC2)c1,-4.93% (inactive)
17,CCOc1ccc(NC(=O)COc2ccc(S(=O)(=O)N3CCCC3)cc2)cc1,-11.3% (inactive)
18,O=C1c2cccc(OCC(=O)N3N=C(c4cccs4)CC3c3ccc(F)cc3)c2CCN1Cc1ccccc1 (stereo unspecified),9.54% (inactive)
19,O=C(NNC(=O)c1cc(S(=O)(=O)N2CCCCC2)ccc1Cl)c1ccccc1O,-22.3% (inactive)
20,COC(=O)c1cnn2c(C(F)(F)F)cc(-c3ccco3)nc12,2.2% (inactive)
21,C/C(CC(=O)Nc1ccc(N(C)C)cc1)=N\NC(=O)c1ccccc1F,-16.7% (inactive)
22,Cc1ccccc1/[N+]([O-])=C/c1ccncc1,-5.47% (inactive)
23,Nc1nc(SCC(=O)Nc2ccc(Cl)c([N+](=O)[O-])c2)n[nH]1,-10% (inactive)
24,O=C(O)Cn1c(Cc2ccccc2)nc2ccccc21,-10% (inactive)
25,C=C1C(C(C)C)N(C)C2=NC(c3ccccc3)CC(=O)N12 (stereo unspecified),-4.18% (inactive)
